Experimental data reported in PubChem BioAssay (EPA / NIEHS).
Records with an inconclusive call do not appear. The source made the active and inactive calls. How the source made its calls, unless noted: active means hit-call score of the fitted dose curve at least 0.9, where 1 is the maximum; inactive means score below 0.9.

What was measured:
[1] = biological target: Glucocorticoid receptor (Homo sapiens) (UniProt P04150); assay: ATG_GR_TRANS: Attagene TRANS-FACTORIAL HepG2 Assay for human Glucocorticoid Receptor (GR) (AID 2282978; active means hit-call score of the fitted dose curve at least 0.9, where 1 is the maximum;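 further: activators score as hits since higher reporter transcript over DMSO is fitted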); details: HepG2 Attagene TRANS GR reporter, mRNA transcription
Summary of the method: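 Exogenous NR-GAL4 fusion activity was assessed through induced GAL4-UAS reporter transcripts in transfected human HepG2 cells, quantified after 24 h by RT-PCR and fluorescent capillary electrophoresis with DMSO as baseline.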

[2] = biological target: Bile acid receptor (Homo sapiens) (UniProt Q96RI1); assay: ATG_FXR_TRANS: Attagene TRANS-FACTORIAL HepG2 Assay for Farnesoid X Receptor (FXR) (AID 2282979; active means hit-call score of the fitted dose curve at least 0.9, where 1 is the maximum;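 further: hits raise reporter mRNA above DMSO so AC50 marks FXR activation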); details: HepG2 Attagene TRANS FXR-GAL4 reporter transcription
Summary of the method: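 Read-out: fluorescent reporter transcripts quantified by capillary electrophoresis after RT-PCR of total RNA. Source cells were HepG2 transiently carrying chimeric NR-GAL4 plus GAL4-UAS reporter units, dosed 24 h. Activity fitted upward relative to DMSO baseline.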

[3] = biological target: Oxysterols receptor LXR-alpha (Homo sapiens) (UniProt Q13133); assay: ATG_LXRa_TRANS: Attagene TRANS-FACTORIAL HepG2 Assay for human Liver X Receptor alpha (LXRa) (AID 2282980; active means hit-call score of the fitted dose curve at least 0.9, where 1 is the maximum); details: HepG2 Attagene TRANS reporter, LXRa transactivation
Summary of the method: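 Read-out: reporter transcript levels by RT-PCR plus capillary electrophoresis, fluorescence intensity. Transiently transfected HepG2, exogenous NR-GAL4 chimera, GAL4-UAS reporters; 24 h compound exposure. Activity = increase over DMSO negative control.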

[4] = biological target: Oxysterols receptor LXR-beta (Homo sapiens) (UniProt P55055); assay: ATG_LXRb_TRANS: Attagene TRANS-FACTORIAL HepG2 Assay for human Liver X Receptor beta (LXRb) (AID 2282981; active means hit-call score of the fitted dose curve at least 0.9, where 1 is the maximum); details: HepG2 Attagene TRANS GAL4-LXRb reporter, mRNA
Summary of the method: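 HepG2 cells transiently transfected with multiple reporter transcription units carrying chimeric NR-Gal4 proteins acting on GAL4-UAS reporters; compound exposure 24 h. Reporter mRNA quantified by RT-PCR, 6-FAM labelling, HpaI digestion and capillary electrophoresis; gain of signal versus DMSO.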

[5] = biological target: Hepatocyte nuclear factor 4-alpha (Homo sapiens) (UniProt P41235); assay: ATG_HNF4a_TRANS: Attagene TRANS-FACTORIAL HepG2 Assay for human Hepatocyte Nuclear Factor 4 alpha (HNF4a) (AID 2282982; active means hit-call score of the fitted dose curve at least 0.9, where 1 is the maximum); details: HepG2 HNF4a transactivation reporter, mRNA readout
Summary of the method: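 HepG2 cells transiently transfected with multiplexed GAL4-UAS reporter units responsive to chimeric NR-GAL4 proteins; compound exposure 24 h. Reporter mRNA quantified by RT-PCR, 6-FAM labelling, HpaI digestion and capillary electrophoresis; gain of signal versus DMSO baseline.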

[6] = ATG_M_06_TRANS: Attagene TRANS-FACTORIAL HepG2 Assay for M06 Transcription Factor (Internal Marker) (AID 2282983; active means hit-call score of the fitted dose curve at least 0.9, where 1 is the maximum); details: HepG2 Attagene TRANS M06 internal marker reporter
Summary of the method: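 After a 24 h chemical treatment of transfected HepG2, RNA underwent DNase I treatment, reverse transcription and reporter-specific PCR; labelled, HpaI-digested products were sized by capillary electrophoresis. Signal increase relative to DMSO defined activity.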

[7] = ATG_M_32_TRANS: Attagene TRANS-FACTORIAL HepG2 Assay for M32 Transcription Factor (Internal Marker) (AID 2282984; active means hit-call score of the fitted dose curve at least 0.9, where 1 is the maximum;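 further: transcript level of a background control reporter unit measured by RT-PCR and capillary electrophoresis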); details: HepG2 Attagene TRANS M32 internal marker reporter
Summary of the method: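 HepG2 cells transiently transfected with multiple GAL4-UAS reporter transcription units, dosed for 24 hours; reporter mRNA quantified by RT-PCR, 6-FAM primer extension, HpaI digestion and capillary electrophoresis. Gain-of-signal fitted versus DMSO baseline; internal background-control marker.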

[8] = biological target: Nuclear receptor subfamily 4 group A member 2 (Homo sapiens) (UniProt P43354); assay: ATG_NURR1_TRANS: Attagene TRANS-FACTORIAL HepG2 Assay for human Nuclear Receptor Related Protein 1 (NURR1) (AID 2282985; active means hit-call score of the fitted dose curve at least 0.9, where 1 is the maximum); details: HepG2 Attagene TRANS reporter, mRNA readout
Summary of the method: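 HepG2 cells transiently transfected with GAL4-UAS reporter units and chimeric NR-Gal4 constructs; chemical exposure 24 h. Reporter mRNA quantified by RT-PCR, fluorescent labelling and capillary electrophoresis; gain of signal fitted relative to DMSO baseline.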

[9] = biological target: Transcriptional activator Myb (Homo sapiens) (UniProt P10242); assay: ATG_Myb_CIS: Attagene CIS-FACTORIAL HepG2 Assay for human Myeloblastosis (Myb) Proto-Oncogene Transcription Factor (AID 2282986); details: HepG2 Attagene CIS-FACTORIAL Myb reporter transcription; actives raise or lower the signal
Summary of the method: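 In this HepG2 transient-transfection format, cis-regulated reporter mRNA is quantified 24 h post-dosing by RT-PCR with capillary electrophoresis, fitted bidirectionally to DMSO baseline.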

[10] = biological target: Nuclear respiratory factor 1 (Homo sapiens) (UniProt Q16656); assay: ATG_NRF1_CIS: Attagene CIS-FACTORIAL HepG2 Assay for human Nuclear Respiratory Factor 1 (NRF1) Orphan Gene (AID 2282987); details: HepG2 NRF1 cis-element reporter, Attagene multiplex; actives raise or lower the signal
Summary of the method: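 Using DMSO as baseline, gain- or loss-of-signal was fitted for reporter mRNA levels in HepG2 cells transiently transfected with cis-regulated reporter units. Samples were taken 24 h after dosing and read by RT-PCR with capillary electrophoresis.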

[11] = ATG_NFI_CIS: Attagene CIS-FACTORIAL HepG2 Assay for human Nuclear Factor I (NFI) (AID 2282989); details: HepG2 cis-regulatory reporter, NFI response element transcription; actives raise or lower the signal
Summary of the method: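 Reporter transcripts were measured by RT-PCR with fluorescent primer extension and capillary electrophoresis 24 h post-treatment. HepG2 cells carried transiently transfected cis-regulated reporter constructs reporting endogenous factor activity; gain or loss fitted against DMSO baseline.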

[12] = biological target: Myc proto-oncogene protein (Homo sapiens) (UniProt P01106); assay: ATG_Myc_CIS: Attagene CIS-FACTORIAL HepG2 Assay for human Myelocytomatosis (Myc) Proto-Oncogene Transcription Factor (AID 2282990); details: HepG2, Attagene cis-reporter transcription factor activity; actives raise or lower the signal
Summary of the method: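 DMSO-normalised, bidirectionally fitted reporter mRNA signal. HepG2 cells transfected with cis reporter constructs, treated 24 h; transcripts detected by RT-PCR, 6-FAM primer extension and CE.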

[13] = ATG_NF_kB_CIS: Attagene CIS-FACTORIAL HepG2 Assay for human Nuclear Factor Kappa B (NF-kB) (AID 2282991); details: HepG2 Attagene cis-factorial NF-kB reporter mRNA; actives raise or lower the signal
Summary of the method: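 Endpoint from a 52-component multiplexed HepG2 reporter panel: cis-regulated transcription units transiently transfected, 24 h dosing, reporter mRNA quantified by RT-PCR and capillary electrophoresis, scored as increase or decrease against DMSO.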

[14] = ATG_NRF2_ARE_CIS: Attagene CIS-FACTORIAL HepG2 Assay for human Nuclear Factor Erythroid 2 Related Factor 2 (NFR2) response to Antioxidant Response Elements (ARE) (AID 2282992); details: HepG2 Attagene ARE/NRF2 reporter, transcription factor activity; actives raise or lower the signal;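 on AC50: reporter mRNA level measured by RT-PCR and capillary electrophoresis fluorescence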
Summary of the method: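 Cis-factorial assay: transfected HepG2 reporter library, 24 h dosing, mRNA readout via RT-PCR/CE; DMSO-referenced bidirectional analysis.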

[15] = ATG_Oct_MLP_CIS: Attagene CIS-FACTORIAL HepG2 Assay for human Octamer-Binding Transcription Factor (Oct) (AID 2282993); details: HepG2 Attagene cis-factorial Oct reporter, mRNA; actives raise or lower the signal
Summary of the method: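 Readout is reporter transcript level from RT-PCR with fluorescent primer extension and capillary electrophoresis, fitted in both directions against DMSO. Transfected HepG2 reporter units report endogenous factor activity after 24 h dosing.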

[16] = biological target: Cellular tumor antigen p53 (Homo sapiens) (UniProt P04637); assay: ATG_p53_CIS: Attagene CIS-FACTORIAL HepG2 Assay for human p53 Transcription Factor (AID 2282994); details: HepG2 p53 cis-element reporter, Attagene mRNA; actives raise or lower the signal
Summary of the method: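 Using HepG2 hepatoma cells carrying cis-acting multiplexed reporters, mRNA induction is detected after a 24 h exposure. Gain- and loss-of-signal responses are fitted relative to DMSO-treated cells.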

[17] = BSK_3C_TissueFactor: BioMAP Diversity Plus: 3C Assay for Tissue Factor Biomarker Activity (AID 2282997); details: BioMAP 3C HUVEC, tissue factor biomarker readout; actives raise or lower the signal
Summary of the method: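 Human vascular primary cells (umbilical vein endothelium) received test chemical; Tissue Factor was determined by ELISA at 24 h, and both gain and loss of signal versus DMSO were fitted.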

[18] = BSK_3C_uPAR: BioMAP Diversity Plus: 3C Assay for Urokinase-type plasminogen activator receptor (uPAR) Biomarker Activity (AID 2282998); details: BioMAP 3C HUVEC, uPAR biomarker ELISA; actives raise or lower the signal
Summary of the method: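 Cell-surface uPAR on HUVEC (3C system) read by ELISA at 24 h post-treatment, with DMSO as baseline and fitting in both directions. Parallel cultures stained with SRB to flag overt cytotoxicity.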

[19] = BSK_3C_VCAM1: BioMAP Diversity Plus: 3C Assay for Vascular cell adhesion molecule 1 (VCAM1) Biomarker Activity (AID 2282999); details: BioMAP 3C HUVEC, VCAM1 ELISA, cytokine-stimulated; actives raise or lower the signal
Summary of the method: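 Human umbilical vein endothelial cells were dosed with compound for 24 h, after which cell-surface VCAM-1 was quantified by ELISA. Bidirectional curve fitting used DMSO as negative control and activity baseline.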

[20] = biological target: Estrogen-related receptor gamma (Homo sapiens) (UniProt P62508); assay: ATG_ERRg_TRANS: Attagene TRANS-FACTORIAL HepG2 Assay for human Estrogen-Related Receptor gamma (ERRg) (AID 2282977; active means hit-call score of the fitted dose curve at least 0.9, where 1 is the maximum;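 further: hits increase reporter signal over DMSO so potencies reflect activators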); details: HepG2 Attagene TRANS reporter, ERRg transactivation
Summary of the method: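 Transient HepG2 transfectants, 24 h compound exposure, GAL4-UAS reporter mRNA by RT-PCR/6-FAM labelling/capillary electrophoresis; positive direction vs DMSO.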

Measured: AC50

Oxysterols receptor LXR-alpha (Homo sapiens), sequence (Q13133 whole entry, looked up, the tested form may be a part): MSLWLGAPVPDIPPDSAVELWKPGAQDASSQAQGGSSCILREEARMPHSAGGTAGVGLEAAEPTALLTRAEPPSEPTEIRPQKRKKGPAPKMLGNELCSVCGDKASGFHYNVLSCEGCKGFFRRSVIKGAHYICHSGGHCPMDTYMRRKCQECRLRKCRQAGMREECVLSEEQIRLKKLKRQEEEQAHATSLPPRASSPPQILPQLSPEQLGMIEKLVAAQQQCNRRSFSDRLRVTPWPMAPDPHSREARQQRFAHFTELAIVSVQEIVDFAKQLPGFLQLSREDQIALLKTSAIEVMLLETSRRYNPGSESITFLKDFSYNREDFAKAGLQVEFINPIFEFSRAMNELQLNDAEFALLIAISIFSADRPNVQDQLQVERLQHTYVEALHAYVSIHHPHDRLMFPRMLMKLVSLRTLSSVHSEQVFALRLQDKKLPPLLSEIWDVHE
Bile acid receptor (Homo sapiens), sequence (Q96RI1 whole entry, looked up, the tested form may be a part): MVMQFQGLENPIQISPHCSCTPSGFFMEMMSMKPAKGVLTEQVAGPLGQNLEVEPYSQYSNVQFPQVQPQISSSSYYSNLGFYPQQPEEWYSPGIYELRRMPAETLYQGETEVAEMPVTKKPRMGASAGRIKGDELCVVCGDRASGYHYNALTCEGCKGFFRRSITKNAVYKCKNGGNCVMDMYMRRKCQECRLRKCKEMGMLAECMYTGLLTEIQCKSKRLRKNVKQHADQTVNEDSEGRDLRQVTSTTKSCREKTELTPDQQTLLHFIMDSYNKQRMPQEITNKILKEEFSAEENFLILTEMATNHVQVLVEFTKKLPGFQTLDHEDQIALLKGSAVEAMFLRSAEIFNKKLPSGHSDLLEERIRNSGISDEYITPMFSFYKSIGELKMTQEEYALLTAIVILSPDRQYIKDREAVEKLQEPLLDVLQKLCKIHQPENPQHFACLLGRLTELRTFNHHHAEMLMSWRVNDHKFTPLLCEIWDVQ
Nuclear receptor subfamily 4 group A member 2 (Homo sapiens), sequence (P43354 whole entry, looked up, the tested form may be a part): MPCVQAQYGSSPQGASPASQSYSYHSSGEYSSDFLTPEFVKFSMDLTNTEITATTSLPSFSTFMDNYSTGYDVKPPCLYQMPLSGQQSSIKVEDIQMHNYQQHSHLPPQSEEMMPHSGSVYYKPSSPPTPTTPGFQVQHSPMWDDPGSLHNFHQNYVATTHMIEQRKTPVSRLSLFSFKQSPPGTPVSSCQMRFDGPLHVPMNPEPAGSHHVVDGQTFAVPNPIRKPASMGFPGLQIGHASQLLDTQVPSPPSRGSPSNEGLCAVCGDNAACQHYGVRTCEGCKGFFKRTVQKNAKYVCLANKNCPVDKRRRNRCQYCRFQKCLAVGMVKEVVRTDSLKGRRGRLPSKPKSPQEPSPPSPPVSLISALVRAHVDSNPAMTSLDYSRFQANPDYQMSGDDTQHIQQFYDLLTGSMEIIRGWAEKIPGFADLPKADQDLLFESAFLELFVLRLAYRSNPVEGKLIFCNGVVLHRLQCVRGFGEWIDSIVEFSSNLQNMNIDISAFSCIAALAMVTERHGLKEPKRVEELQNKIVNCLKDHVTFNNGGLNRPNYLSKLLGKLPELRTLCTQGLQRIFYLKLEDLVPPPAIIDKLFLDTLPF
Hepatocyte nuclear factor 4-alpha (Homo sapiens), sequence (P41235 whole entry, looked up, the tested form may be a part): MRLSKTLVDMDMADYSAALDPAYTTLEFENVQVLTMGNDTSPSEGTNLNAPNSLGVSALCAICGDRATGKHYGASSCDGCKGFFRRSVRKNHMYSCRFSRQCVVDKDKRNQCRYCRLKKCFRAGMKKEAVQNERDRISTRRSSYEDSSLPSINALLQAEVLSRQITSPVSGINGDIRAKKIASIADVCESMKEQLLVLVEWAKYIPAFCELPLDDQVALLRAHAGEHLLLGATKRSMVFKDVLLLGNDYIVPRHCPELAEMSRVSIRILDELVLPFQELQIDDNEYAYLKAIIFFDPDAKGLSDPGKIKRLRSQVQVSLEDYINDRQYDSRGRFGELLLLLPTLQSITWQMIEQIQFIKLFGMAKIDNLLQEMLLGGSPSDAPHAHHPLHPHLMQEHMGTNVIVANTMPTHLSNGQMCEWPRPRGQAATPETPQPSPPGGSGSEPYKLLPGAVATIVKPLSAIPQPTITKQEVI
Transcriptional activator Myb (Homo sapiens), sequence (P10242 whole entry, looked up): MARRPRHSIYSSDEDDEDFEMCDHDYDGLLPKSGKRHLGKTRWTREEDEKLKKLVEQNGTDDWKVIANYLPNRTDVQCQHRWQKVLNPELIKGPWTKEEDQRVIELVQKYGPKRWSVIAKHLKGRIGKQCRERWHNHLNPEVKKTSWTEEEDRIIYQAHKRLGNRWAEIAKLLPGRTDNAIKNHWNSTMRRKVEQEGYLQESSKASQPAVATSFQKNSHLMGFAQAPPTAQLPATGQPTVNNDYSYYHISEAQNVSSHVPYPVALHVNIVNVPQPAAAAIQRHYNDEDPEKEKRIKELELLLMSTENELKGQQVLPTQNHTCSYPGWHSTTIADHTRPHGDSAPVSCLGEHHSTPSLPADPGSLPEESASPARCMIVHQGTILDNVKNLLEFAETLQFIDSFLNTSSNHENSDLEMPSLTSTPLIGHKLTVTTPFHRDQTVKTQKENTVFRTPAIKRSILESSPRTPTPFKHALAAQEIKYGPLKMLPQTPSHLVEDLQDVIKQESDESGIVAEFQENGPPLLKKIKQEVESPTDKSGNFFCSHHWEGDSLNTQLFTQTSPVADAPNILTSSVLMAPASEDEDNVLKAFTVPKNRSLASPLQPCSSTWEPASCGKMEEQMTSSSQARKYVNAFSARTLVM
Oxysterols receptor LXR-beta (Homo sapiens), sequence (P55055 whole entry, looked up, the tested form may be a part): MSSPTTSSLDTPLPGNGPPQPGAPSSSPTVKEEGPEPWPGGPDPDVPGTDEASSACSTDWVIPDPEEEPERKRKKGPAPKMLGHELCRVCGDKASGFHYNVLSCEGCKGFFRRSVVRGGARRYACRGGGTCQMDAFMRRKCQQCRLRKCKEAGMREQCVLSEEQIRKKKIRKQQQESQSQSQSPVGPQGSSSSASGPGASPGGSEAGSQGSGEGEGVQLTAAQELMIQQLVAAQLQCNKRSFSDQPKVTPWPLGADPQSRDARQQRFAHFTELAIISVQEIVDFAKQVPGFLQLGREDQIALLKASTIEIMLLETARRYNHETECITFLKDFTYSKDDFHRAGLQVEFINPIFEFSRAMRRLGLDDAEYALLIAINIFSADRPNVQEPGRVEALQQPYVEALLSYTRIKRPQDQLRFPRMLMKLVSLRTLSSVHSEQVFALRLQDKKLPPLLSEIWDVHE
Estrogen-related receptor gamma (Homo sapiens), sequence (P62508 whole entry, looked up, the tested form may be a part): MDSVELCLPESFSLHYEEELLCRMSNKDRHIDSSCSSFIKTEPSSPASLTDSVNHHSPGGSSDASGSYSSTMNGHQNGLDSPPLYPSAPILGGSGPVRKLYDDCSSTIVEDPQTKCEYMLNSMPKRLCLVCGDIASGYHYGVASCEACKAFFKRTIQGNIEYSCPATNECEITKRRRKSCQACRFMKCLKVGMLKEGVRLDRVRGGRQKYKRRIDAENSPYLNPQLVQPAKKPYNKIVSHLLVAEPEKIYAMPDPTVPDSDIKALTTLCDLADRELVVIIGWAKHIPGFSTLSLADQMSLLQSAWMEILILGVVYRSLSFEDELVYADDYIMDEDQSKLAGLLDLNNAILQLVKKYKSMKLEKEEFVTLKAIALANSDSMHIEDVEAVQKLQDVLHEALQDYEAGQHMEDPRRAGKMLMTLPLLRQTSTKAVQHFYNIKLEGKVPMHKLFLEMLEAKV
Nuclear respiratory factor 1 (Homo sapiens), sequence (Q16656 whole entry, looked up): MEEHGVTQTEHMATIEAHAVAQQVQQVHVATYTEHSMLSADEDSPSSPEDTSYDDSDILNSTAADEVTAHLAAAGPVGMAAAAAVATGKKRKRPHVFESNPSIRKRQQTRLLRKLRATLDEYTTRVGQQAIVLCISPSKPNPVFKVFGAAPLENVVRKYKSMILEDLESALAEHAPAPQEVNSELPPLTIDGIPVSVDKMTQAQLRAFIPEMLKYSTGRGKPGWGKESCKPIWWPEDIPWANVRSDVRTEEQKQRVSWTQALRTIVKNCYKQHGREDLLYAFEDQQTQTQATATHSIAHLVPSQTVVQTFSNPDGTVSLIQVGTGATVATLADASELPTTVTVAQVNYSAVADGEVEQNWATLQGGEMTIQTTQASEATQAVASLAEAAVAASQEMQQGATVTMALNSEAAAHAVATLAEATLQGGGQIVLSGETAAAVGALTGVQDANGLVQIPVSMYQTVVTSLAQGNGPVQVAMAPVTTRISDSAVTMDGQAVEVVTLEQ
Myc proto-oncogene protein (Homo sapiens), sequence (P01106 whole entry, looked up): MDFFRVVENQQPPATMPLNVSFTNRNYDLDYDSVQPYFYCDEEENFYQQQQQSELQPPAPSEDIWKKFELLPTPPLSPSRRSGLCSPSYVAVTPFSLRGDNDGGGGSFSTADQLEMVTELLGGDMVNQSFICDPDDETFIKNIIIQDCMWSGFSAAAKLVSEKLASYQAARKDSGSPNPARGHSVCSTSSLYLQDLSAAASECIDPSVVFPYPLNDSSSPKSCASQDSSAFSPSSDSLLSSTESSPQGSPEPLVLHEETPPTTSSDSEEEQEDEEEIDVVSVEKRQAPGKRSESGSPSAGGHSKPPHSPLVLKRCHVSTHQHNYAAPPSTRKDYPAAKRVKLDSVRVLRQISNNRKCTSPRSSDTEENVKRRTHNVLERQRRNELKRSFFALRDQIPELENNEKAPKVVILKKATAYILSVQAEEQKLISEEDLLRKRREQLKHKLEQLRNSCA
Cellular tumor antigen p53 (Homo sapiens), sequence (P04637 whole entry, looked up): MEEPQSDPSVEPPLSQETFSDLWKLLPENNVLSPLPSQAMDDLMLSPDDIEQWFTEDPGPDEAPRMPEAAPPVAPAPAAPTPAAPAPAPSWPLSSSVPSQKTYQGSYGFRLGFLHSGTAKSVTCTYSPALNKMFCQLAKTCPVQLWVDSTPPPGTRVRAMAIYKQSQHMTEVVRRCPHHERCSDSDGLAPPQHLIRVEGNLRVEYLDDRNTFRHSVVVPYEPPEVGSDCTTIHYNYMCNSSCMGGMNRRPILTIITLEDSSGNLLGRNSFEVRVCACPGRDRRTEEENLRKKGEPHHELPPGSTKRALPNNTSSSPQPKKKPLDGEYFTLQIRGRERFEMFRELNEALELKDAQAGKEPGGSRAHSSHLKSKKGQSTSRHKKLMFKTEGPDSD

C=C(C)C(=O)OCC(F)(F)C(F)(F)C(F)(F)C(F)F
not listed: [20]
inactive: all other assays above

CCOC(C=C(C)CCC=C(C)C)OCC
active: [14] 46.5 µM | [17] 30.9 µM | [18] 31.3 µM | [19] 34 µM
not listed: [1] | [2] | [3] | [4] | [6]
inactive: all other assays above

CCC(=O)OC(C)c1ccccc1 (stereo not drawn)
not listed: [1] | [3] | [17] | [18] | [19]
inactive: all other assays above

CC(C)CC=C(C=O)c1ccccc1
active: [14] 71.8 µM
not listed: [3] | [4] | [5] | [6] | [17] | [18] | [19]
inactive: all other assays above

Cc1ccc2c(c1)OCC(=O)CO2
not listed: [5] | [6] | [7] | [17] | [18] | [19]
inactive: all other assays above

Oc1ccc2c(c1)CCC2
not listed: [1] | [3] | [8] | [17] | [18] | [19]
inactive: all other assays above

Cc1ccc([N+](=O)[O-])c(C)c1
not listed: [4] | [7] | [13] | [14] | [17] | [18] | [19]
inactive: all other assays above

CO[Si](C)(CCC(F)(F)C(F)(F)C(F)(F)C(F)(F)C(F)(F)C(F)(F)F)OC
not listed: [1] | [3] | [6] | [8] | [14]
inactive: all other assays above
